The sequences below were run against FZR1 (assay: pooled miR-30 sensor sort-seq; sequence = guide strand). Conditions: shRNA.
Further: reference of the scale not given here.

Sequence | sensor-assay potency score (higher = more potent)
TGAGAGGTCACAGAGCCGCGTC | -0.649
TTGCACACTTGGGAGCCCGTGT | -0.748
TTCTGTGAGTAGCCGTGCGTGC | -1.08
TCATTCTGGATGACGATCTGGC | 0.47
TACACTGCAGTGGTTGTCCTGT | -0.434
TTCTCATTCTCGTTAATCCTGT | -0.581
TGAGACTCCAGGATCCTCCAGG | -0.492
TTTGTCGAACGGGTTTTGCTAA | -0.856
AACATGGACAGCTTCTTCCCTG | -0.261
TCTGTGGACCACTTGAGCCCGC | -0.976
TCTGGTTCTGTGAGTAGCCGTG | -0.152

The sequences below were run against GAA in the same assay as above. Conditions: shRNA.

Sequence | sensor-assay potency score (higher = more potent)
TTGTTGAACGTGAAGTCCCTCC | 0.0246
TTAAACTGCAGGATTTCTGGCA | 0.151
TTGTGCAGGTTGTAGTGTGTGG | -0.0928
TTCACGATCGTGTTATTCCTGG | -0.238
TTAAGATTTAGAATCTCCCAAG | -0.492
AATCTTATTAACACAGAGCAGC | -1.53
TAGTCCAGGTCGTTCCACTGGA | -0.244
TTGATCGTGAAGTGGAGGCGGT | -0.412
TCCTCGGAGAACTCCACGCTGT | -1.76
TTGGTGTCGGGGCTGTAGGTGA | -0.824
TAACACAGAGCAGCCCTCCAGG | -0.565
TACTGCTGCACCACGCTCTTGG | 0.362
TTAGCTGGATCTTTGATCGTGA | 0.689
TAGAGGTTCGCACCGGGCGTGG | -1.37
TTCATGTCAATCCACATGCCGT | -0.999
TACAATCTTATTAACACAGAGC | -0.86
TTCTCCAGCTTGTAGCTGGGGT | -0.57
TTTGATCGTGAAGTGGAGGCGG | 0.187
TTGTGGTTCCGCATGAAGGGGT | -0.144
TTTAGAATCTCCCAAGTCCTGT | 0.11
TGAACGTGAAGTCCCTCCGGGA | -0.701
TAAACTGCAGGATTTCTGGCAC | -0.0629
TTTGCAGGGATGTAGCAACAGC | -1.16
TTGAACGTGAAGTCCCTCCGGG | 0.671

What follows are sequences tested against GAB3 in the same assay as above. Conditions: shRNA.

Sequence | sensor-assay potency score (higher = more potent)
TTATTCTGAAATTCCTTCCGAA | 0.459
TTCCACACTGCACACTCGCTGA | -0.565
TTGCTGGAGTGCTTGTTCCTGT | -0.331
TTTCCTTGAATCGTTATGCTTT | 0.221
TTTTCTATCTCCAATCTGGTGT | 0.0351

— the OligoGym collection
